The values that follow come from a collection of fitness landscapes (doi:10.1126/science.1257360).

The chains are these.
B1: PhoQ; a variant is named by its letters at X, in order, P23837 (parent)
chain: MKKLLRLFFPLSLRVRFLLATAAVVLVLSLAYGMVALIGYSVSFDKTTFRLLRGESNLFYTLAKWENNKLHVELPENIDKQSPTMTLIYDENGQLLWAQRDVPWLMKMIQPDWLKSNGFHEIEADVNDTSLLLSGDHSIQQQLQEVREDDDDAEMTHSVAVNVYPATSRMPKLTIVVVDTIPVELKSSYMVWSWFIYVLSANLLLVIPLLWVAAWWSLRPIEALAKEVRELEEHNRELLNPATTRELTSLVRNLNRLLKSERERYDKYRTTLTDLTHSLKTPLXXLQXXLRSLRSEKMSVSDAEPVMLEQISRISQQIGYYLHRASMRGGTLLSRELHPVAPLLDNLTSALNKVYQRKGVNISLDISPEISFVGEQNDFVEVMGNVLDNACKYCLEFVEISARQTDEHLYIVVEDDGPGIPLSKREVIFDRGQRVDTLRPGQGVGLAVAREITEQYEGKIVAGESMLGGARMEVIFGRQHSAPKDE

Over roughly 140,000 sequences, “enrichment ratio after two sorts for PhoP signalling” has its median near 0; the highest 2% begin near 11. This excerpt belongs to a sample that is enriched for the highest values. Some results are limits rather than exact numbers.

The test covers variants of B1. Briefly: enrichment ratio after two sorts for PhoP signalling (ratio (wild type AVST 3.29)); higher = more functional. Particulars: with PhoP (E. coli).
Turning to DFEW, the enrichment ratio was at most 0.25.

Turning to DSVD, the enrichment ratio was at most 0.25.

Turning to KHWM, the enrichment ratio was at most 0.25.

Turning to VFFE, the enrichment ratio is at most 0.25.

With QDVC, the enrichment ratio was at most 0.25.

As to AYPL, the enrichment ratio was at most 0.25.

Turning to CSYH, the enrichment ratio was at most 0.25.

For the variant FHNW, the enrichment ratio is at most 0.25.

With IIGT, the enrichment ratio was at most 0.25.

Regarding SEEL, the enrichment ratio is at most 0.25.

Turning to SECK, the enrichment ratio is at most 0.25.

For the variant SECI, the enrichment ratio amounted to 28.3.

For SECL, the enrichment ratio stood at 18.7.

Turning to SEYD, the enrichment ratio is at most 0.25.

Regarding NECL, the enrichment ratio was at most 0.25.

Turning to SEDH, the enrichment ratio is at most 0.25.

Consider SEGD, for which the enrichment ratio came to 1.88.

With SECS, the enrichment ratio came to 20.4.

Turning to SEAI, the enrichment ratio was determined as 7.14.

In the case of SECP, the enrichment ratio was at most 0.25.

With SECA, the enrichment ratio was 19.7.

Consider FMWQ, for which the enrichment ratio was at most 0.25.

As to KFFK, the enrichment ratio is at most 0.25.

Consider EHGM, for which the enrichment ratio is at most 0.25.

Regarding IQWT, the enrichment ratio was at most 0.25.

For KMGN, the enrichment ratio is at most 0.25.

With YTDA, the enrichment ratio is at most 0.25.

In the case of VCDM, the enrichment ratio is at most 0.25.

Turning to EGPQ, the enrichment ratio was at most 0.25.

LCVP: the enrichment ratio is at most 0.25.

As for MECQ, the enrichment ratio is at most 0.25.

As to FEGG, the enrichment ratio was at most 0.25.

For the variant MECG, the enrichment ratio was 9.16.

On to SENE, for which the enrichment ratio was at most 0.25.

As to FECG, the enrichment ratio is 30.4.

In the case of SECE, the enrichment ratio stood at 15.4.

For SECQ, the enrichment ratio came to 11.4.

Turning to SRCQ, the enrichment ratio was 1.15.

For the variant IWCG, the enrichment ratio is at most 0.25.

In the case of STCG, the enrichment ratio is 9.46.

Take QECG: the enrichment ratio turned out to be 23.

In the case of SENW, the enrichment ratio was at most 0.25.

In the case of DDMI, the enrichment ratio is at most 0.25.

Take WKTT: the enrichment ratio was at most 0.25.

Turning to EERG, the enrichment ratio was at most 0.25.

For WYHV, the enrichment ratio is at most 0.25.

On to FLNY, for which the enrichment ratio was at most 0.25.

As to SECG, the enrichment ratio was found to be 13.7.

As for FECI, the enrichment ratio is 3.72.

On to SLCG, for which the enrichment ratio worked out at 6.01.

Regarding SRCG, the enrichment ratio was at most 0.25.

As for SEYV, the enrichment ratio was 5.27.

Regarding SRCV, the enrichment ratio stood at 5.55.

As to FECA, the enrichment ratio is at most 0.25.

Turning to SECV, the enrichment ratio came to 24.5.

As for FECS, the enrichment ratio is 19.8.

Consider MMWP, for which the enrichment ratio is at most 0.25.

As to LWRR, the enrichment ratio is at most 0.25.

YSRA: the enrichment ratio was at most 0.25.

QHHS: the enrichment ratio was at most 0.25.

For DQIV, the enrichment ratio is at most 0.25.

With GIST, the enrichment ratio stood at 8.78.

For the variant MEST, the enrichment ratio was 5.63.

Take GEST: the enrichment ratio stood at 16.9.

Consider LNST, for which the enrichment ratio is at most 0.25.

On to GNST, for which the enrichment ratio came out at 15.1.

As for GVST, the enrichment ratio was at most 0.25.

For MNST, the enrichment ratio is at most 0.25.

For TNST, the enrichment ratio was found to be 12.6.

For GESK, the enrichment ratio was at most 0.25.

Consider ARCL, for which the enrichment ratio was determined as 4.81.

As to GDEI, the enrichment ratio was at most 0.25.

Regarding EMQY, the enrichment ratio is at most 0.25.

Take PNEV: the enrichment ratio was at most 0.25.

With IGRG, the enrichment ratio was at most 0.25.

As for IFWY, the enrichment ratio was at most 0.25.

Consider SWHL, for which the enrichment ratio amounted to 0.549.

HMCK: the enrichment ratio was at most 0.25.

On to YTSF, for which the enrichment ratio is at most 0.25.

With TTSF, the enrichment ratio is 13.7.

YTDF: the enrichment ratio was at most 0.25.

With KQSF, the enrichment ratio was at most 0.25.

Take CTDF: the enrichment ratio is at most 0.25.

Turning to YTWG, the enrichment ratio is at most 0.25.

With TTWG, the enrichment ratio came to 12.2.

TTDF: the enrichment ratio came out at 16.9.

Turning to CKMF, the enrichment ratio was found to be 38.2.

Take CKAF: the enrichment ratio was at most 0.25.

Regarding CKFF, the enrichment ratio was at most 0.25.

Regarding STWG, the enrichment ratio was at most 0.25.

With HDWN, the enrichment ratio is at most 0.25.

For LGQF, the enrichment ratio is at most 0.25.

As to TLMP, the enrichment ratio was at most 0.25.

Take DGEM: the enrichment ratio is at most 0.25.

For EYIG, the enrichment ratio is at most 0.25.

As to LWNR, the enrichment ratio is at most 0.25.

On to GEFD, for which the enrichment ratio was at most 0.25.

As for SQIR, the enrichment ratio is at most 0.25.

MDDP: the enrichment ratio was at most 0.25.

Take TTEL: the enrichment ratio turned out to be 16.6.

Turning to TTMF, the enrichment ratio stood at 20.9.

With QVDF, the enrichment ratio is 15.1.

Regarding RIMF, the enrichment ratio is at most 0.25.

Consider TTPS, for which the enrichment ratio was at most 0.25.

YTEL: the enrichment ratio was at most 0.25.

With TTPA, the enrichment ratio is at most 0.25.

On to TTHF, for which the enrichment ratio was 11.8.

As to NVDF, the enrichment ratio is at most 0.25.

In the case of TTYI, the enrichment ratio stood at 6.16.

THMF: the enrichment ratio was 9.68.

Take QVHF: the enrichment ratio turned out to be 0.315.

For PVYQ, the enrichment ratio is at most 0.25.

Take GLRF: the enrichment ratio was at most 0.25.

Turning to VHDP, the enrichment ratio is at most 0.25.

Take NRQL: the enrichment ratio was at most 0.25.

Regarding DQAF, the enrichment ratio is at most 0.25.

As to KQIG, the enrichment ratio is at most 0.25.

For WLRY, the enrichment ratio was at most 0.25.

As to LTAF, the enrichment ratio was at most 0.25.

Consider STWN, for which the enrichment ratio was at most 0.25.

For TTQF, the enrichment ratio turned out to be 22.7.

Take YTQF: the enrichment ratio was at most 0.25.

For TTAF, the enrichment ratio turned out to be 14.

Take GTQF: the enrichment ratio was at most 0.25.

Regarding TTWN, the enrichment ratio is 15.1.

With YTWN, the enrichment ratio is at most 0.25.

In the case of NHDF, the enrichment ratio is at most 0.25.

SHDF: the enrichment ratio is at most 0.25.

Take YTAF: the enrichment ratio is at most 0.25.

Turning to THDF, the enrichment ratio was 11.6.

With RKCR, the enrichment ratio was at most 0.25.

For QNKW, the enrichment ratio is at most 0.25.

For the variant YVTW, the enrichment ratio is at most 0.25.

Take DWIG: the enrichment ratio was at most 0.25.

As to ERDP, the enrichment ratio is at most 0.25.

Regarding VGHC, the enrichment ratio was at most 0.25.

NFWG: the enrichment ratio was at most 0.25.

Consider KTWY, for which the enrichment ratio was at most 0.25.

Consider WIYN, for which the enrichment ratio was at most 0.25.

For KQSA, the enrichment ratio is at most 0.25.

For TTYN, the enrichment ratio was 12.5.

Take TTWI: the enrichment ratio is 9.7.

On to YTWS, for which the enrichment ratio is at most 0.25.

KSYN: the enrichment ratio is at most 0.25.

Regarding TTGL, the enrichment ratio turned out to be 12.3.

For TTSA, the enrichment ratio worked out at 11.5.

Consider TTWS, for which the enrichment ratio stood at 11.9.

Take YTSA: the enrichment ratio was at most 0.25.

Take YTGL: the enrichment ratio was at most 0.25.

With STGL, the enrichment ratio stood at 9.48.

As for IEKA, the enrichment ratio is at most 0.25.

On to RHPA, for which the enrichment ratio is at most 0.25.

In the case of PCEP, the enrichment ratio was at most 0.25.

For MEYV, the enrichment ratio came out at 5.49.

Turning to WFPG, the enrichment ratio is at most 0.25.
